Results as given in PubChem BioAssay AID2015 (National Center for Advancing Translational Sciences (NCATS), 2009).
The other results are listed elsewhere or left out. Records with an inconclusive call do not appear. A number with no mark means an inactive call. Active and inactive are the calls of the source. Calls follow the shape of the dose curve; as a rule, active = well fitted inhibition curve with a large enough effect; inconclusive = small, poorly fitted or top-dose-only effect; inactive = flat fitted curve, though single readings scatter.

What follows are compounds tested against Galactokinase (Homo sapiens) (UniProt P51570) (assay: Confirmation Assay for Inhibitors of Human Galactokinase (GALK)). Conditions: purified GALK, Kinase-Glo ATP depletion luminescence; series mostly up to 115 µM; activity, negative = inhibition: at the top concentration.
Galactokinase (Homo sapiens), sequence (P51570 whole entry, looked up): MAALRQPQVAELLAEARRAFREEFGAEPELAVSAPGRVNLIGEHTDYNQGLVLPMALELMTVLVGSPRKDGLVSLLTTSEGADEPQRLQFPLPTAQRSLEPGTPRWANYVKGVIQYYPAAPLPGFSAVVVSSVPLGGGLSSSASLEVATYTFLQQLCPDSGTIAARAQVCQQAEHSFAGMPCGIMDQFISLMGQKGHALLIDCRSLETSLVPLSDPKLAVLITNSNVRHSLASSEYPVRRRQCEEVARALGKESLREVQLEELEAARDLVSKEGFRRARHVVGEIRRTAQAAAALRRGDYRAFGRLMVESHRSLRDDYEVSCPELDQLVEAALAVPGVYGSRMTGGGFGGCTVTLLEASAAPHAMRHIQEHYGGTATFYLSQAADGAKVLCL
Text: NIH Molecular Libraries Probe Production Centers Network [MLPCN] NIH Chemical Genomics Center [NCGC] MLPCN Grant: R03 MH085689-01 Assay Submitter (PI): Kent Lai (University of Utah School of Medicine, 50 N Mario Capecchi Drive, Salt Lake City, UT 84132) NCGC Assay Overview Inherited deficiency of galactose-1-phosphate uridyltransferase (GALT) can result in a potentially lethal disorder called Classic Galactosemia (OMIM 230400). Several lines of evidence indicate that an elevated level of galactose-1-phosphate (gal-1-p), the product of galactokinase (GALK), is a major, if not sole, pathogenic mechanism in patients with classic galactosemia. Therefore, finding inhibitors of GALK is a potential novel therapy for this inherent metabolic disease and is the long term goal of this project. Active compounds observed in the qHTS GALK assay (AID: 1868) were cherry picked and re-screened for validation. GALK (provided by Kent Lai) was assayed using ATP and D-(+)-Galactose (Sigma-Aldrich cat# G0750) as substrates. Promega Kinase-Glo Plus (cat# V3774) technology was used to detect the residual ATP following kinetic reaction. Briefly, the Kinase-Glo Plus contains Ultra-Glo [1] luciferase and D-luciferin which generates a bioluminescence signal from the remaining ATP. Kinase reactions with and without GALK were used as negative and positive controls together with Protein Tyrosine Phosphatase CD45 inhibitor (EMD Bioscience cat# 540215) which is shown to inhibit GALK activity.
NCGC Assay Protocol Summary: Three uL/well of ATP-buffer solution (35 uM ATP, 20mM HEPES pH8.0, 5 mM MgCl2, 60 mM NaCl, 1 mM DTT, 0.01% BSA final concentration) was dispensed into 1536-well, assay plates (Greiner, solid white medium-binding plates) with Aurora Discovery BioRAPTR Flying Reagent Dispenser (FRD; Beckton-Dickenson). Compound and control solution (23 nL) was transferred to the assay plate using the Kalypsys 1536-pin tool apparatus. One uL/well GALK-galactose solution (5 nM GALK, 100 uM galactose, 20 mM HEPES pH8.0, 5 mM MgCl2, 60 mM NaCl, 1 mM DTT, 0.01% BSA final concentration) was then added using the FRD yielding a total kinase reaction volume of 4 uL/ well. After 1 hour of room temperature incubation, 4 uL Kinase-Glo Plus reagent was added for a final assay volume of 8 uL/well. Luminescence was detected with the ViewLux plate reader (Perkin Elmer, Waltham, MA) after 2 min incubation using a 1 sec exposure time and 2x binning.

Compound	activity, negative = inhibition [%]	Potency
COc1cccc2cc(-c3cc(=O)oc4cc(C)c(O)cc34)oc12	-8.9	–
CCS(=O)(=O)C1=NSC2=NC(=O)/C(=C\c3ccc(OS(=O)(=O)c4ccccc4)cc3)C(=N)N21	–	26.6 µM (active)
CCOC(=O)c1c(C)[nH]c2c1-c1ccccc1C(=O)C2=O	–	1.68 µM (active)
N#Cc1c(N2CCCCC2)nc(N)c2c(N)nc(SCC(=O)O)cc12	–	21.1 µM (active)
N#C/C(=C(/O)Cc1cccc2ccccc12)c1nc2ccccc2s1	–	33.5 µM (active)
Oc1c(Cl)cc(Cl)c(Cl)c1Cc1c(O)c(Cl)cc(Cl)c1Cl	–	21.1 µM (active)
